ST2 IL33 inh: IL1RL1 inhibition | actives 2.3% (n = 78,000) | inhibition, % for hits at 17 µM | Q01638 | AlphaLISA ST2-Fc/biotin-IL-33 interaction, 1 h; in the data active means inhibition above about 30%
Target sequence (Q01638 whole entry, looked up): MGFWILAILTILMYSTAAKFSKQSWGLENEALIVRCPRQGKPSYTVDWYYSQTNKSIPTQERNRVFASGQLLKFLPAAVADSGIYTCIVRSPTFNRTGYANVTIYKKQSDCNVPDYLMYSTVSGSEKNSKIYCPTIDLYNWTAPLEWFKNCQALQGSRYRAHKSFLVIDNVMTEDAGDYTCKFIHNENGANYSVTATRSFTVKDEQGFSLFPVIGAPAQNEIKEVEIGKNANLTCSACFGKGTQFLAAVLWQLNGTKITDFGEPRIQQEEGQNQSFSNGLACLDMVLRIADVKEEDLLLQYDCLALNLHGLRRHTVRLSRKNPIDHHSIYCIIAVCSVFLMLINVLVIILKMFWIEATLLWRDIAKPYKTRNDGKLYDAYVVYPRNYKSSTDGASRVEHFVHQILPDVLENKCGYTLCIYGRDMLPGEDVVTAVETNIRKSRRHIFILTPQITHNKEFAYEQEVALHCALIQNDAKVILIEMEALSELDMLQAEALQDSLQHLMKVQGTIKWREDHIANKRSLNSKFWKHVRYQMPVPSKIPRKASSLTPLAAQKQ
The depositor's hits bear a star; i = inactive; ! = not active in a repeat. Only a selection was taken, and hits are over-represented in it overall.

SMILES	ST2 IL33 inh
Cc1ccc(OCC(=O)Nc2ccc(C)cc2[N+](=O)[O-])c(C)c1	i
Cc1ncc2c(c1CNS(=O)(=O)N(C)C)CCN(C(=O)Cc1c(F)ccc(F)c1F)C2	i
O=C(CN1[C@@H]2CC[C@H]1CC(O)C2)N1c2ccccc2Sc2ccccc21 (stereo not given in full)	i
CC(C)(C)C(=O)/C=C(N)\C=C\c1ccccc1	37.0%*
CCCc1nc(NCc2sc(C)nc2CC)c2cnn(C)c2n1	i
O=C(CN1C(=O)CC(c2ccccc2)=Nc2ccccc21)Nc1cccc(F)c1	i
CCOc1ccccc1C1C(C#N)=C(N)Oc2n[nH]c(-c3ccc(C)cc3)c21 (stereo not given)	i
N#C/C(=C\c1ccco1)c1nc(-c2ccc(Br)cc2)cs1	32.0%*
Cc1cc(OCC(O)CN2CCN(c3ccccc3)CC2)cc(C)c1Cl (stereo not given)	i
Cc1cc(NC(=O)CS(=O)(=O)c2cn(Cc3ccccc3Cl)c3ccccc23)no1	i
CCN(CC)Cc1cnc2c(C(=O)NC3Cc4ccccc4C3)cnn2c1	i
CCOc1ccc(N2C(=O)S/C(=C\c3ccc(C)o3)C2=O)cc1	34.0%*
Oc1ccccc1CN1C[C@H](O)C[C@H]1c1nc(-c2ccc3c(c2)OCO3)no1	i
O=c1oc2cc(OCc3ccc(F)cc3)ccc2c2c1CCC2	i
Cc1nc2ccccc2c2c1C(=O)N(c1ccccc1)C2=O	i
Cc1cccnc1N1CCN(Cc2ccc(S(C)(=O)=O)cc2)CC1	i
Cc1nc(CC(=O)N2CCc3c(cnc(C)c3CNC(=O)/C=C/c3cccs3)C2)cs1	30.0%*
COc1cccc(NC(=O)CCC2CCN(C(=O)c3cnn(C(C)C)c3)CC2)c1	i
CC(C)(C)C1CCc2onc(C(=O)Nc3cccc(Cl)c3)c2C1 (stereo not given)	i
O=C(NCc1ccccc1)C(Cc1ccccc1)N1C(=O)c2ccccc2C1=O (stereo not given)	i
Fc1cccc(-c2nnc3n2N=C(c2cccc(Br)c2)CS3)c1	i
CCOC(=O)c1sc(=Nc2ccccc2)n(Cc2ccccc2)c1C	i
Cc1nn(C(=O)c2ccc([N+](=O)[O-])cc2)c(C)c1Sc1ccccc1	42.0%*
O=C(Nc1cccc(-c2nc3ccccc3[nH]2)c1)c1ccccc1	i
Cc1ccccc1NC1CC(C)Nc2c(C)cccc21 (stereo not given)	39.0%*
SMILES	ST2 IL33 inh
Cc1ccc(Nc2cc(C)nc(Nc3ccc(NC(=O)c4ccc(Br)cc4)cc3)n2)cc1	i
COc1ccc2cc(-c3nc4ccccc4[nH]3)c(=Nc3ccc(C(N)=O)cc3)oc2c1	35.0%*
COc1c(Cl)cc(Cl)cc1C(=O)Nc1ccccc1N1CCOCC1	i
Nc1nc(-c2ccc(-c3ccccc3)cc2)cs1	i
CCOc1ccc(-n2c(-c3ccco3)nc3c(cnn3-c3ccc(F)cc3)c2=O)cc1	33.0%*
Cc1ccc(S(=O)(=O)Cc2noc([C@@H]3C[C@@H](O)CN3Cc3ccccc3)n2)cc1	i
Cc1ccccc1-n1c(O)c(C=Nc2ccccc2)c2ccccc2c1=O	47.0%*
O=C(CCS(=O)(=O)c1ccc(Br)s1)NCc1ccc(F)cc1	i
CC[C@@]12C[C@H]3C[C@@](O)(C1)C[C@](C(=O)NCc1cncn1CC(C)C)(C3)C2	i
COc1ccc(N2C(=O)[C@H]3C4c5ccccc5C(CO)(c5ccccc54)[C@H]3C2=O)cc1	i
COc1cc(/C=C(\C#N)c2nc(-c3ccc(Br)cc3)cs2)ccc1O	33.0%*
O=c1nc(-c2ccccc2)c2ccccc2[nH]1	i
Cc1ccccc1NCN1C(=O)C2C3C=CC(C3)C2C1=O (stereo not given)	i
CCc1ccccc1NC(=O)c1ccc(NC(C)=O)cc1	i
COc1ccc(C(=O)Nc2ccccc2F)cc1	i
Cc1ccc(-n2c(SCC(=O)Nc3cccc(Cl)c3)nc3c(c2=O)SCC3)cc1	31.0%*
O=c1oc(/C=C/c2cccs2)nc2sc3c(c12)CCCC3	i
O=C1CCC(=O)N(O)CCCCCNC(=O)CCC(=O)N(O)CCOCCNC(=O)CCC(=O)N(O)CCCCCN1	i
Cc1ccc(S(=O)(=O)Nc2ccc(NC(=O)c3ccc(F)cc3)cc2)cc1	i
C=CCNC(=O)N[C@H]1[C@H](O)[C@@H](N2CCN(c3ccccc3OC)CC2)[C@@H]2OC[C@H]1O2	i
CC1=NN(c2ccccc2)C(=O)/C1=C\c1ccc(N2CCOCC2)cc1	40.0%*
Cc1cccc(N=Cc2cc3c(cc2[N+](=O)[O-])OCO3)c1	33.0%*
COc1ccc(Br)cc1C=Nc1c(-c2ccco2)nc2ccccn12	30.0%*
Cn1c(=O)c(-c2ccccc2N)nc2cc3ccccc3cc21	32.0%*
Cc1c(CCCN)c2ccccc2n1-c1ccccc1	34.0%*
SMILES	ST2 IL33 inh
FC(F)(F)c1cccc(Cc2noc(CN3CCC(Oc4cccnc4)CC3)n2)c1	i
Cc1c(F)cccc1NC(=O)c1ccc(Cl)cc1	i
C=CCSc1nnc2c(n1)OC(c1cccc(OC)c1OC)Nc1ccccc1-2 (stereo not given)	i
CCC(NC(=O)c1occc1C)c1ccnn1C (stereo not given)	i
O=C(Nc1ccccc1[N+](=O)[O-])c1cc(I)ccc1Cl	35.0%*
CS(=O)(=O)c1ccc2nc(NC(=O)/C=C/c3ccc(Cl)cc3)sc2c1	i
Cc1cc(OCc2nc3ccccc3[nH]2)ccc1C(C)C	i
N#CCOc1nc(N2CCCCC2)nc(N2CCCCC2)n1	i
Cc1c(C(=O)NCc2cccnc2)oc2ccc(S(=O)(=O)N3CCC(C)CC3)cc12	i
COc1ccc(C)cc1NS(=O)(=O)c1ccc(CC(C)C)cc1	i
CC(C)NC(=O)[C@@H](C)[C@@H]1CC[C@@]2(C)CC[C@H](NS(C)(=O)=O)[C@@H](C)[C@@H]2[C@H]1O	i
Cc1ccc2[nH]c3c(c2c1)CCC1C3=NNC1c1ccco1 (stereo not given)	37.0%*
COc1ccc2cc3cc(C(=O)N4CCN(c5cccc(Cl)c5)CC4)oc3nc2c1	i
Cc1ccccc1CN1C(=O)CSc2ccc(C(=O)NC3CC3)cc21	i
Cc1ccc([C@]2(O)NC([S-])=C(C#N)[C@H](c3ccc(F)cc3)[C@H]2[n+]2ccccc2)cc1	i
Cc1ccccc1NC(=O)c1ccc(C(=O)Nc2ccccc2C)cc1	i
CCOc1ccc(N=C(c2cccc([N+](=O)[O-])c2)N2CCOCC2)cc1	i
Cc1c(C)n(CC(O)CNC2CCCCC2)c2ccccc12 (stereo not given)	i
COCCCNc1nc2c(c(=O)n(C)c(=O)n2C)n1Cc1c(Cl)cccc1Cl	i
O=C1S/C(=C\c2c(NCC3CCCO3)nc3ccccn3c2=O)C(=O)N1Cc1ccccc1 (stereo not given)	i
O=C(Cn1c(=O)n(-c2cc(F)ccc2F)c(=O)c2sccc21)NC1CCCC1	i
O=C1NC(=Nc2cccc([N+](=O)[O-])c2)SC1(CO)CO	i
COc1ccc(S(=O)(=O)NC2CCCCC2C)cc1OC (stereo not given)	34.0%*!
CN(C)Cc1nnc(C(=O)N2CCC(CCCc3ccccc3)CC2)o1	i
COC(=O)Cn1cnc2scc(-c3ccc(OC)c(OC)c3)c2c1=O	i
SMILES	ST2 IL33 inh
O=[N+]([O-])c1cc(C=Nc2ccc3c(c2)OCCO3)ccc1Br	i
O=C(Nc1c(C(=O)Nc2cccc(F)c2)oc2ccccc12)c1cccc(F)c1	i
O=C(NCCc1cccc(Cl)c1)NC1CCCCC1	i
COc1ccccc1C(=O)Nc1ccc(-c2nc3cc(C)ccc3o2)cc1	i
O=C(NC[C@H]1O[C@@H](CO)[C@@H](O)[C@H]1N1CCN(c2ccccc2)CC1)N1CCOCC1	i
C=CCN(CC=C)S(=O)(=O)c1ccc(C(=O)Nc2nnc(-c3ccc(Cl)s3)o2)cc1	i
CCN(Cc1ccccc1)Cc1ccc(NC(C)=O)cc1	i
Cc1ccc(-c2cc(N3CCN(S(=O)(=O)c4cnn(C(F)F)c4C)CC3)ncn2)cc1	i
COc1ccccc1-c1ccnc(-n2ncc(C(=O)NC(c3ccncc3)c3ccc(C)cc3)c2C)n1 (stereo not given)	i
COc1cccc(C(=O)Nc2ccc(Nc3nc(C)cc(Nc4ccc(C)cc4)n3)cc2)c1	i
